# Experimental data as given in PubChem BioAssay AID1508625 (Wald Lab, School of Medicine, Case Western Reserve …, 2021).
# Assay: enhancers of NK cell killing of ovarian tumor cells, primary screen, imaging, OVCAR3, primary NK cells, calcein-AM imaging (AID 1508625);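 note: compound given to NK cells 16 h before adding targets at 1.5 to 1 ratio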
# Details: OVCAR3 lysis by primary NK cells, at 5 µM; z-score: measured here: robust Z-score, single-point normalisation
SMILES,"corrected activity, negative = more killing [%]",z-score
COc1ccc2cc3cc(C(=O)NCCCN4CCN(Cc5ccccc5)CC4)oc3nc2c1,-0.58,-0.142
COC(=O)C1C(=O)C2=C(CC1C)NC(C)=C(C(=O)OC1CCCC1)C2c1ccccc1OC(C)C (stereo not drawn),-2.11,-0.524
Cc1ccc(N2CCN(c3ccc(N4C(=O)C5CCCCC5C4=O)cc3[N+](=O)[O-])CC2C)cc1 (stereo not drawn),-4.67,-1.7
O=C1C2CC=C(Cl)CC2C(=O)N1CC1OCCc2ccccc21 (stereo not drawn),-3.37,-1.29
c1cncc(CNC23CC4CC(CC(C4)C2)C3)c1,-3.27,-1.04
C=CCn1c(COc2cccc3cccnc23)nnc1SCC(=O)OC,-7.09,-2.01
Cc1ccccc1-c1n[nH]c(=S)o1,-4.65,-1.65
CS(=O)(=O)N(CC(=O)N1CCOCC1)c1ccc2c(c1)OCCO2,-1.8,-1
CC1=C(C)CC(C(=O)Nc2ccc(S(=O)(=O)N3CCOCC3)cc2)C(C(=O)O)C1 (stereo not drawn),-10.2,-3.17
COc1cccc(C=Nn2c(C)nnc2C)c1OC,-2.16,-0.942
O=C1c2cccc([N+](=O)[O-])c2C(=O)N1C1C(=O)N(c2cccc(C(F)(F)F)c2)C1c1ccc(F)cc1 (stereo not drawn),-1.05,-0.327
CCOC(=O)C(Cc1ccccc1)C(=O)N(C1CCCCC1)C1CCCCC1 (stereo not drawn),-3.39,-1.82
O=C1c2ccccc2C(=O)N1CCCCCCN1CCN(c2cccc(Cl)c2)CC1,-4.02,-0.848
N#Cc1c(NC(=O)CN2C(=O)C3CC=C(Cl)CC3C2=O)sc2c1CCC2 (stereo not drawn),-0.241,-0.0746
CCC(C)NC(=O)c1ccc2c(=O)n(Cc3ccccc3OC)c(=S)[nH]c2c1 (stereo not drawn),-7.22,-1.91
COc1cc(C=C2C=C(c3ccc(C)cc3)OC2=O)cc(OC)c1OC,-0.351,-0.181
CC(Oc1cccc(Cl)c1)C(=O)NC1CC(C)(C)NC(C)(C)C1 (stereo not drawn),0.623,0.347
Cc1sc2nc(SCC(=O)Nc3ccc(N(C)C)cc3)[nH]c(=O)c2c1C,-4.5,-2.5
NC(=O)CN1CCOCCN(CC(N)=O)CCOCC1,-12.6,-2.65
CCCNS(=O)(=O)c1ccc(F)c(C(=O)Nc2cc(C)ccc2OC)c1,-6,-1.62
Cc1ccc(S(=O)(=O)N2CCCCCC2)cc1C,1.77,0.548
O=C(COc1ccc(Br)cc1)NCc1ccco1,-0.415,-0.147
O=CN1CCN(c2nc3ccccc3nc2C(F)(F)F)CC1,-2.49,-1.02
COc1ccc(OC)c(CN2CCN(Cc3ccccc3[N+](=O)[O-])CC2)c1,-3.74,-1.67
